In ChEMBL document CHEMBL3433997, “St. Jude Leishmania screening dataset” (2016) one finds inhibition data, which are given here for 40 compounds.

Chain of Solute carrier family 2, facilitated glucose transporter member 1 (Homo sapiens) (P11166 whole entry): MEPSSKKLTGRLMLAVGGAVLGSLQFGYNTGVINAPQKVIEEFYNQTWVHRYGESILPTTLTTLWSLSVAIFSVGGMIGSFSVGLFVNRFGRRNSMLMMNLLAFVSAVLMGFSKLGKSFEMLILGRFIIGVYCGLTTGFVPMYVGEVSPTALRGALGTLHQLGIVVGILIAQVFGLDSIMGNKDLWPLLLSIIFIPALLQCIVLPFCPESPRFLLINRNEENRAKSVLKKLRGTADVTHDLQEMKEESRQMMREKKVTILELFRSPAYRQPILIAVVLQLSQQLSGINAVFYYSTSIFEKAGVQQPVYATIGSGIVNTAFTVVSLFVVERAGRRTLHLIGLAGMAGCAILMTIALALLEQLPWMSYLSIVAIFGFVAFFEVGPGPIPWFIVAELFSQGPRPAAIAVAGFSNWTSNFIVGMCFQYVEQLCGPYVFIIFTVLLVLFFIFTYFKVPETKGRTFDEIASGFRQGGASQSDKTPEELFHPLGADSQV

One test addresses Solute carrier family 2, facilitated glucose transporter member 1 (Homo sapiens) (UniProt P11166). Description: ST_JUDE_LEISH: Cytotoxicity at 2uM final concentration against transgenic Leishmania Mexicana promastigotes LmGLUT1 that are glucose transport deficient and complemented with the human glucose transporter GLUT1. Activity is measured by DNA content using SYBR green in vitro. The format is functional.
For `CN(Cc1cc(C(F)(F)F)cc(C(F)(F)F)c1)C(=O)C1CNCC1c1ccc(F)cc1` (stereo not given), the inhibition (in general, the relative decrease from the control value, in per cent) is 6.61%.
The same measure, in the same setting: next, `COc1c(C2CCN(CCCCNC(=O)c3cc(-c4ccc(Cl)cc4)sc3C)CC2)ccc2c1CCCC2`: 0.21%.
The same measure, in the same setting: the same measure for `COc1ccc2[nH]ccc(=NN=Cc3ccc(Cl)cc3)c2c1`: 1.86%.
On the same count and under the same terms, next, `O=C(Nc1ccc2c(c1)CCC2)c1ccc(CN2CCCN(Cc3cccc(O)c3)CC2)cc1`: 11.2%.
Turning to `CO/C(=C\C=C\c1cc2cc(Cl)c(Cl)cc2[nH]1)C(=O)NCCCN(C)CCN(C)c1ccccc1`, the inhibition amounted to 4.46%.
On the same count and under the same terms, next, `O=C(Nc1ccc2c(c1)CCC2)c1cnc(N2CCN(c3ccncc3)CC2)c(Cl)c1`: 54.2%.
Regarding `CCN(CC)CCCC(C)Nc1c(-c2ccc(C)cc2)cnc2ccccc12` (stereo not given), the inhibition worked out at 9.89%.
Still for that read-out and setting: next, `COc1cc(SC)c(Br)cc1-c1nc2ccncc2[nH]1`: 3.09%; `Cc1cccc2nc(-c3ccc(-c4cccc(NCc5cn6cccnc6n5)c4)cc3)[nH]c12`: 2.03%.
Regarding `CN1CCN(Cc2ccc(-c3ccc4c(Nc5ccc(Oc6ccccn6)cc5)ccnc4c3)o2)CC1`, the inhibition was -0.46%.
With `O=C(Nc1cccc(CN2CCCN(Cc3ccc(O)cc3)CC2)c1)c1ccc(Br)cc1`, the inhibition is 0.51%.
Same read-out and setting: next, `Cc1ccc2[nH]c(C)cc(=NN=Cc3cccc(Cl)c3)c2c1`: 2.87%; `COc1ccc2ncc(F)c(CCN3CCC4(CC3)COC(c3cc5c(cn3)OCCO5)=N4)c2n1`: 10.3%.
Still for that read-out and setting: the same measure for `O=C(NCC1CN(Cc2ccc(N3CCCC3)o2)CCCO1)c1ccc2c(c1)OCO2` (stereo not given): -0.31%.
The same measure, in the same setting: the same measure for `Cc1cccc(C(O)CNc2ccnc(Nc3cccc(-c4csc(C)n4)c3)n2)c1` (stereo not given): 3.68%.
In the case of `CCCCOc1cc(CNCCCCCCNCc2cc(OCCCC)cc3ccccc23)c2ccccc2c1`, the inhibition is 4.98%.
The same measure, in the same setting: next, `Cc1[nH]c(C)c(-c2ccc(Oc3ccc(F)cc3)cc2)c(=O)c1Cl`: 4.38%.
The same measure, in the same setting: next, `Cc1cccc(C)c1CNc1nc(N2CCOCC2)cc2c(C)c(C)[nH]c12`: 3.7%; `NCc1cccc(-c2ccc3ccnc(N)c3c2)c1`: 0.01%; `O=c1cc(NCCCNCc2ccc(Cl)c(Cl)c2)[nH]c2ccc(Cl)cc12`: 0.59%.
On the same count and under the same terms, next, `N#Cc1cccc(NC(=O)Nc2ccc(-c3ccc(-c4nc5cc(C(F)(F)F)ccc5[nH]4)cc3)cc2)c1`: 3.68%; `CN(C)CCNC(=O)c1csc(Nc2ccc(Cl)c(Cl)c2)n1`: 0.89%.
Take `COc1cccc(CN2CCC(C(=O)Nc3ccc(-c4nc5ccccc5[nH]4)cc3)CC2)c1`: the inhibition amounted to 23.8%.
Same read-out and setting: the same measure for `CO/C(=C\C=C\c1cc2cc(Cl)c(Cl)cc2[nH]1)C(=O)NCCCN1CCN(c2cccc(CCO)c2)CC1`: -0.14%; for `COc1cccc(C(O)CNc2ccnc(Nc3ccc(Cl)cc3)n2)c1` (stereo not given): 6%; for `COc1c(I)cc(Cc2cnc(N)nc2N)cc1I`: 6.68%.
The same measure, in the same setting: the same measure for `COc1ccc2nccc([C@@H](O)CN3CCC(NCCc4c[nH]c5ccccc45)CC3)c2c1`: 9.59%; for `CCNc1cc(C(=O)N[C@@H](Cc2ccccc2)[C@H](O)CNC(CC)c2cccc(Cl)c2)cc(N2CCCC2=O)c1` (stereo not given in full): 3.51%; for `CCCn1c(Sc2ccc(C#N)c([N+](=O)[O-])c2)nnc1-c1cc(OC)cc(OC)c1`: 0.5%.
Still for that read-out and setting: the same measure for `COc1ccc(CNCc2ccc(-c3ccc(-c4nc5cc(F)ccc5[nH]4)cc3)cc2)cc1`: 5.49%; for `CC(C)Nc1ccc(Nc2ccnc3cc4ccccc4cc23)cc1`: 1.19%; for `O=C(Nc1cccc(CN2CCCN(Cc3ccc(F)cc3)CC2)c1)c1ccc(Cl)c(Cl)c1`: 4.82%.
As to `COc1cccc(OC)c1CN1CCC(N(C)CCCCCCCCCN2CCC(OC(=O)Nc3ccccc3-c3ccccc3)CC2)CC1`, the inhibition amounted to 113%.
Still for that read-out and setting: next, `CCOC(=O)COc1cccc(CNc2ccc3nc(N)nc(N)c3c2)c1`: 2.95%.
The same measure, in the same setting: the same measure for `CC(C)C[C@H](Nc1ccnc(NCC2CCCCC2)n1)C(=O)Nc1ccccc1`: 3.81%.
Same read-out and setting: the same measure for `COc1cncc(/C=C/c2cncc(C(=O)NCCc3ccc(Cl)cc3Cl)c2)c1`: 4.53%; for `CC(CN(C)C)C(=O)Nc1ccc(-c2csc(-c3nc4ccccc4[nH]3)c2)cc1` (stereo not given): 0.09%; for `O=C(Nc1ccc(CN2CCN(S(=O)(=O)c3ccc(Cl)s3)CC2)cc1)c1cccs1`: 8.13%.
`FC(F)(F)c1ccc2[nH]c(-c3ccc(-c4ccc(CNCCN5CCNCC5)cc4)cc3)nc2c1`: the inhibition was -1.44%.
Still for that read-out and setting: the same measure for `CCOC(=O)c1nc(-c2cccc(F)c2)[nH]c1N`: 1.32%.

Another test addresses Hexose transporter 1 (Plasmodium falciparum) (UniProt O97467). Nature of the test: ST_JUDE_LEISH: Cytotoxicity at 2uM final concentration against transgenic Leishmania Mexicana promastigotes LmPfHT that are glucose transport deficient and complemented with the Plasmodium falciparum hexose transporter. Activity is measured by DNA content using SYBR green in vitro. It is filed as functional.
Turning to `CN(Cc1cc(C(F)(F)F)cc(C(F)(F)F)c1)C(=O)C1CNCC1c1ccc(F)cc1` (stereo not given), the inhibition came out at 5.75%.
On the same count and under the same terms, the same measure for `COc1c(C2CCN(CCCCNC(=O)c3cc(-c4ccc(Cl)cc4)sc3C)CC2)ccc2c1CCCC2`: 2.22%.
As for `COc1ccc2[nH]ccc(=NN=Cc3ccc(Cl)cc3)c2c1`, the inhibition was determined as 3.19%.
Still for that read-out and setting: the same measure for `O=C(Nc1ccc2c(c1)CCC2)c1ccc(CN2CCCN(Cc3cccc(O)c3)CC2)cc1`: 12.1%; for `CO/C(=C\C=C\c1cc2cc(Cl)c(Cl)cc2[nH]1)C(=O)NCCCN(C)CCN(C)c1ccccc1`: 3%.
The same measure, in the same setting: the same measure for `O=C(Nc1ccc2c(c1)CCC2)c1cnc(N2CCN(c3ccncc3)CC2)c(Cl)c1`: 63.6%; for `CCN(CC)CCCC(C)Nc1c(-c2ccc(C)cc2)cnc2ccccc12` (stereo not given): 7.44%; for `COc1cc(SC)c(Br)cc1-c1nc2ccncc2[nH]1`: 2.12%.
On to `Cc1cccc2nc(-c3ccc(-c4cccc(NCc5cn6cccnc6n5)c4)cc3)[nH]c12`, for which the inhibition was 0.59%.
For `CN1CCN(Cc2ccc(-c3ccc4c(Nc5ccc(Oc6ccccn6)cc5)ccnc4c3)o2)CC1`, the inhibition was 0.11%.
For `O=C(Nc1cccc(CN2CCCN(Cc3ccc(O)cc3)CC2)c1)c1ccc(Br)cc1`, the inhibition is 0.85%.
Still for that read-out and setting: next, `Cc1ccc2[nH]c(C)cc(=NN=Cc3cccc(Cl)c3)c2c1`: 0.92%.
On the same count and under the same terms, the same measure for `COc1ccc2ncc(F)c(CCN3CCC4(CC3)COC(c3cc5c(cn3)OCCO5)=N4)c2n1`: 7.42%; for `O=C(NCC1CN(Cc2ccc(N3CCCC3)o2)CCCO1)c1ccc2c(c1)OCO2` (stereo not given): 0.65%.
The same measure, in the same setting: the same measure for `Cc1cccc(C(O)CNc2ccnc(Nc3cccc(-c4csc(C)n4)c3)n2)c1` (stereo not given): 4.04%; for `CCCCOc1cc(CNCCCCCCNCc2cc(OCCCC)cc3ccccc23)c2ccccc2c1`: 0.76%.
Regarding `Cc1[nH]c(C)c(-c2ccc(Oc3ccc(F)cc3)cc2)c(=O)c1Cl`, the inhibition turned out to be 4.42%.
Still for that read-out and setting: the same measure for `Cc1cccc(C)c1CNc1nc(N2CCOCC2)cc2c(C)c(C)[nH]c12`: 3.43%.
Same read-out and setting: next, `NCc1cccc(-c2ccc3ccnc(N)c3c2)c1`: 0.05%; `O=c1cc(NCCCNCc2ccc(Cl)c(Cl)c2)[nH]c2ccc(Cl)cc12`: 0.59%.
The same measure, in the same setting: the same measure for `N#Cc1cccc(NC(=O)Nc2ccc(-c3ccc(-c4nc5cc(C(F)(F)F)ccc5[nH]4)cc3)cc2)c1`: 1.32%.
On to `CN(C)CCNC(=O)c1csc(Nc2ccc(Cl)c(Cl)c2)n1`, for which the inhibition was 1.38%.
Still for that read-out and setting: the same measure for `COc1cccc(CN2CCC(C(=O)Nc3ccc(-c4nc5ccccc5[nH]4)cc3)CC2)c1`: 32.9%.
The same measure, in the same setting: next, `CO/C(=C\C=C\c1cc2cc(Cl)c(Cl)cc2[nH]1)C(=O)NCCCN1CCN(c2cccc(CCO)c2)CC1`: 1.35%; `COc1cccc(C(O)CNc2ccnc(Nc3ccc(Cl)cc3)n2)c1` (stereo not given): 5.73%; `COc1c(I)cc(Cc2cnc(N)nc2N)cc1I`: 4.23%.
Turning to `COc1ccc2nccc([C@@H](O)CN3CCC(NCCc4c[nH]c5ccccc45)CC3)c2c1`, the inhibition came to 11%.
In the case of `CCNc1cc(C(=O)N[C@@H](Cc2ccccc2)[C@H](O)CNC(CC)c2cccc(Cl)c2)cc(N2CCCC2=O)c1` (stereo not given in full), the inhibition was -0.75%.
On to `CCCn1c(Sc2ccc(C#N)c([N+](=O)[O-])c2)nnc1-c1cc(OC)cc(OC)c1`, for which the inhibition turned out to be 4.36%.
The same measure, in the same setting: next, `COc1ccc(CNCc2ccc(-c3ccc(-c4nc5cc(F)ccc5[nH]4)cc3)cc2)cc1`: 5.38%; `CC(C)Nc1ccc(Nc2ccnc3cc4ccccc4cc23)cc1`: 4.38%; `O=C(Nc1cccc(CN2CCCN(Cc3ccc(F)cc3)CC2)c1)c1ccc(Cl)c(Cl)c1`: 4.15%.
Still for that read-out and setting: next, `COc1cccc(OC)c1CN1CCC(N(C)CCCCCCCCCN2CCC(OC(=O)Nc3ccccc3-c3ccccc3)CC2)CC1`: 108%; `CCOC(=O)COc1cccc(CNc2ccc3nc(N)nc(N)c3c2)c1`: 1.84%; `CC(C)C[C@H](Nc1ccnc(NCC2CCCCC2)n1)C(=O)Nc1ccccc1`: 3.97%.
As to `COc1cncc(/C=C/c2cncc(C(=O)NCCc3ccc(Cl)cc3Cl)c2)c1`, the inhibition was 5.13%.
For `CC(CN(C)C)C(=O)Nc1ccc(-c2csc(-c3nc4ccccc4[nH]3)c2)cc1` (stereo not given), the inhibition worked out at 3.49%.
On the same count and under the same terms, next, `O=C(Nc1ccc(CN2CCN(S(=O)(=O)c3ccc(Cl)s3)CC2)cc1)c1cccs1`: 7.45%; `FC(F)(F)c1ccc2[nH]c(-c3ccc(-c4ccc(CNCCN5CCNCC5)cc4)cc3)nc2c1`: 0.13%; `CCOC(=O)c1nc(-c2cccc(F)c2)[nH]c1N`: 0.39%.
